The values below come from PubChem BioAssay AID652120 (NMMLSC, 2013).

The term viability denotes a per cent measure of how many cells are alive, often set against a control.

Calls of active or inactive are those of the source.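 The calls were made as follows: active = viability below 50% at the top dose and a half-maximal effect concentration under 10 µM; inactive = the rest.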

The experiment can be described thus: NIH 3T3 cell cytotoxicity, dose response, cytotoxicity control for AML myeloid differentiation project, CellTiter-Glo, Powder Set01 subset01 (AID 652120). The following applies: NIH 3T3 viability, ATP luminescence (CellTiter-Glo); series mostly up to 10 µM; viability: at the top concentration. On the technique in general: Cellular ATP, detected with luciferase, serves as a proxy for viable cell number.
For the molecule `Cc1ccc(Nc2nc(=O)c3cccnc3s2)c(Br)c1`, the “viability” value is 67.7% (inactive).

With `O=C(CCNC(=O)c1ccc(Cl)cc1)NC1CCCc2ccccc21` (stereo not drawn), the “viability” value was 68.5% (inactive).

For the molecule `O=C(O)c1cccnc1Nc1ccc(Cl)cc1`, the “viability” value was 68.4% (inactive).
